Source: PubChem BioAssay (National Center for Advancing Translational Sciences (NCATS))
Rows were chosen to be rich in hits. Some 7.3% of all compounds tested hit in one or more screens of this group.
FLuc counter – inhibits or activates purified firefly luciferase, miR-21 counter-screen; P08659; Potency, µM (top dose mostly 57.5 µM), most hits filed as inhibitors; 360,000 tested, 6.9% active; AID 588342; purified FLuc, Km substrates, luminescence inhibition; further: nearly all actives have a fitted effect of over 55% in size
Target sequence (P08659 whole entry, looked up): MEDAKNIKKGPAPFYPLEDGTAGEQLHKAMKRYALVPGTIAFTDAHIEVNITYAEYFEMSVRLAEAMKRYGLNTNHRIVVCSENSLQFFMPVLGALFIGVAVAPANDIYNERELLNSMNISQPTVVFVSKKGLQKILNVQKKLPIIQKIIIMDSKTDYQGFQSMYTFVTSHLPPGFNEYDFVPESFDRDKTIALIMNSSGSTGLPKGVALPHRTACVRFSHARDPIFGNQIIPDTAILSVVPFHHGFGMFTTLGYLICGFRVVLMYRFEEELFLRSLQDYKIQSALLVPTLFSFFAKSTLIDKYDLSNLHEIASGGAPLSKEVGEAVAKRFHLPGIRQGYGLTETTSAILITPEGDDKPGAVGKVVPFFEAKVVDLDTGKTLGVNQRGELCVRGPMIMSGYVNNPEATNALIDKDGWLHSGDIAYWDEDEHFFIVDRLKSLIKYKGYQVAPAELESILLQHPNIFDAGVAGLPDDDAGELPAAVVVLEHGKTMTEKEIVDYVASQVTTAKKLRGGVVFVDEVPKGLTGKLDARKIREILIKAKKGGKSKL
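Purified P. pyralis luciferase, 10 nM final, with Km-level 10 uM D-luciferin and 10 uM ATP in 50 mM Tris acetate pH 7.5, 10 mM Mg acetate, 0.01% Tween-20, 0.05% BSA; 6-point qHTS titration about 60 µM downward; luminescence read.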
ELG1 genotox – inducers of genotoxicity in HEK293T ELG1-luciferase cells | 330,000 tested, 1.3% active | HEK293T ELG1-luciferase reporter, luminescence, 16 h | Potency, µM (titrated, usually from 46 µM), hits mostly activators; further: nearly all actives have a fitted effect of over 60% in size
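Cells (2,000/well) expressing the ELG1-luciferase fusion are dosed by pin tool and kept 16 hr at 37 °C, 5% CO2. Signal comes from ONE-Glo luciferase reagent after 30 min at room temperature.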
SMN2 splice up – increases expression of the SMN2 splice variant; HEK293 SMN2-luciferase splicing reporter, luminescence, 30-36 h; Potency, µM (top dose mostly 46.1 µM), usual class: activators; 210,000 tested, 2.8% active; AID 1458; further: nearly all actives have a fitted effect of over 55% in size
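HEK293 cells carry an SMN2 […]–luciferase reporter in which exon 7 inclusion puts luciferase in frame. Cells were plated 10-12 h before compound addition, then incubated 30-36 h at 37C. ONE-Glo luminescence was read; sodium butyrate at 4.5 mM final served as control.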
Rab9 prom act – activators of Rab9 promoter. Huh7 Rab9 promoter-luciferase reporter, luminescence, 24 h. Potency, µM (series often up to 9.22 µM), hits mostly activators. 320,000 tested, 2.8% active. AID 485297; further: nearly all actives have a fitted effect of over 60% in size
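Luminescence read-out: Huh7 cells stably expressing Rab9-luciferase, treated 24 h with compound at 37 °C, then lysed with luciferase reagent for 10 min at ambient before reading.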
Luc counter – blocks Kinase-Glo luciferase, a counter-screen artifact | Q27757 | Kinase-Glo luciferase, ATP luminescence, 8 min | Potency, µM (highest dose often 38.3 µM), most hits filed as inhibitors | 200,000 tested, 0.28% active | AID 1379; further: nearly all actives have a fitted effect of over 60% in size
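Luminescence was the read-out, taken after 8-minute incubation at ambient temperature. Luciferase turned over luciferin with 10 uM ATP in imidazole pH 7.2 buffer containing KCl, MgCl2, Tween 20 and BSA.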
NPC1 promoter act – activates the NPC1 promoter. Potency, µM (highest dose often 9.22 µM), usual class: activators. 320,000 tested, 2.4% active. Huh7 NPC1 promoter luciferase reporter, 24 h. AID 485313; further: nearly all actives have a fitted effect of over 60% in size
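Luciferase expression driven by the NPC1 promoter was measured in stably transfected Huh7 cells after a 24 h compound incubation, using a luciferase reagent and a luminescence read.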
Numbers stand for hits; . = inactive; ? = inconclusive; / = no result shown; [ ] = remark or other dose. The call rests on the fitted dose curve; in most records, active means well fitted curve in the direction sought with a large enough effect; inconclusive means small, poorly fitted or top-dose-only effect, or another doubt; inactive means no such curve, though single readings can be large; an effect the other way counts as inactive or inconclusive.

SMILES | FLuc counter | ELG1 genotox | SMN2 splice up | Rab9 prom act | Luc counter | NPC1 promoter act
C=CCNC(=O)/C(C#N)=C/c1ccc(C)o1 | . | . | . | . | . | .
Cc1cc(C)cc(NC(=O)Nc2cccc(S(N)(=O)=O)c2)c1 | 15.1µM | . | / | . | / | .
O=C(Nc1ccc2ccccc2n1)c1ccc(Cl)cc1 | 2.13µM | ? | / | 0.631µM | / | 1µM
CCOC(=O)CNC(=O)CSc1nc(-c2ccccc2)ns1 | ? | . | . | . | . | .
Cc1ccc(C(=O)COC(=O)c2cc(Cl)nc3ccccc23)cc1C | 15µM | . | . | . | . | .
Cc1ccc(C(=O)NC(=S)Nc2ccc3c(c2)OCCO3)c(C)c1 | 9.5µM | ? | . | ? | . | ?
Cc1ccc(-c2noc(CN3C(C)CCCC3C)n2)cc1 (stereo not drawn) | ? | 21µM | . | . | . | .
N/C(=N\OC(=O)c1ccc([N+](=O)[O-])cc1)c1ccc(Br)cc1 | ? | ? | / | . | / | .
Cc1ccc(/C=C/C(=O)N2CCCC(C)C2)cc1 (stereo not drawn) | 3µM | 9.2µM | 1.1µM | 2.2µM | . | 1.3µM
C/C(=N/NC(=O)c1ccoc1C)c1ccc(NC(=O)C2CCCC2)cc1 | ? | ? | ? | . | . | .
CCOc1ccc(S(=O)(=O)NCCC(=O)NCC(c2ccccc2OC)N2CCCC2)cc1 (stereo not drawn) | . | . | / | . | / | .
O=S(=O)(CCSc1nc2ccccc2o1)c1nc2ccccc2s1 | . | . | 17.8µM | . | . | .
Cc1ccc(N/C=C/C(=O)c2cccs2)cc1 | 0.12µM | 0.164µM | 2µM | 0.141µM | ? | ?
C=CCn1cccc(C(=O)Nc2ccc(OC)c(OC)c2)c1=O | ? | . | . | . | . | .
Cc1ccc2[nH]c(-c3cccc(N)c3)cc2c1 | 4.8µM | 2.3µM | 14µM | 2.2µM | . | 1.8µM
Cc1ccc(S(=O)(=O)N(C)C)cc1NC(=S)NC1CCCC(C)C1C (stereo not drawn) | . | . | . | . | . | .
O=C(CN1C(=O)S/C(=C\c2ccccc2)C1=O)NC1CCS(=O)(=O)C1 (stereo not drawn) | . | . | / | . | / | .
Cc1cc(C)nc(N/N=C/c2cccc([N+](=O)[O-])c2)n1 | . | . | / | . | / | .
COc1cccc(C(=O)Nc2nnc(Cc3ccc(OC)c(OC)c3)s2)c1 | . | . | / | . | / | .
O=C(CSc1nnc(COc2ccc(Cl)cc2Cl)o1)Nc1ccccn1 | ? | . | / | . | / | .
COc1ccccc1NC(=O)c1ccc(-n2cccn2)nc1 | . | . | . | . | . | .
Cc1ccc(OCC(=O)Nc2ccc(C)c(F)c2)c([N+](=O)[O-])n1 | 9.5µM | ? | / | 2µM | / | 2.2µM
CCN(CC(=O)Nc1ccc2c(c1)OCCO2)C(=O)/C=C/c1ccc(OC)cc1OC | 15µM | ? | / | . | / | .
COCCCNC(=S)N/N=C/c1ccc(O)cc1O | ? | . | / | . | / | .
O=C(N/N=C/c1ccc(F)cc1)c1cccc(NC(=O)c2ccccc2Cl)c1 | 9.5µM | . | / | . | / | .
SMILES | FLuc counter | ELG1 genotox | SMN2 splice up | Rab9 prom act | Luc counter | NPC1 promoter act
O=C(Nc1ccccc1Cl)C1Cc2ccccc2O/C1=N\O (stereo not drawn) | ? | ? | / | . | / | .
COc1ccccc1Nc1ncnc2sccc12 | . | . | / | .[1.84 µM] | / | .
CCOC(=O)C(=CNc1ccc(C(F)(F)F)cc1Cl)C(=O)OCC | 13µM | . | / | . | / | .
CCOC(=O)C(C(=O)Nc1nc2ccccc2s1)C1CCCCC1 (stereo not drawn) | . | . | . | . | . | .
O=C(NCCCc1ccccc1)c1cnc2n(c1=O)CCS2 | ? | . | 18µM | ? | . | ?
Cc1ccccc1OCc1nc2ccccc2n1C | 8.5µM | ? | / | 4µM | / | 3.2µM
CCOC(=O)C1CCCN(C(=O)CN2C(=O)C(CC)Oc3ccc(C)cc32)C1 (stereo not drawn) | . | . | . | . | . | .
Cc1ccc(CN2CCN(CCC(C)C)C(CCO)C2)s1 (stereo not drawn) | . | . | / | . | . | .
Cc1ccc(C2=NNC(C(O)C(O)C(O)C(C)O)S2)cc1 (stereo not drawn) | 23.9µM | ? | . | . | . | .
CC(C)c1cc(C(F)(F)F)n2nc(C(=O)Nc3ccc4c(c3)OCO4)cc2n1 | 12µM | ? | . | ? | . | .
CCn1cc(CN2CCC(n3nccc3NC(=O)C3CCCC3)CC2)c(C)n1 | . | . | / | . | / | .
Cc1nnc(SCC(=O)Nc2ccc(-c3nc4ccccc4s3)cc2)s1 | 0.27µM | 2.1µM | 1.3µM | 0.35µM | . | 0.79µM
CCc1nnc(NC(=O)c2ccncc2)s1 | . | . | . | . | . | .
CSCc1ccc(C(=O)NCCSc2ccc(Br)cc2)cc1 | 19µM | ? | / | ? | / | ?
CCOC(=O)c1c(N)sc(C(=O)Nc2ccccc2)c1C | 1.2µM | ? | / | 0.316µM | . | 0.447µM
O=C(Nc1ccncc1)c1ccccc1-c1ccccc1 | . | . | . | . | . | .
Cc1cc2c(cc1S(=O)(=O)Nc1cccc(C(F)(F)F)c1)OCCN2C | . | / | / | / | / | /
Cc1ccc(NC(=O)c2cc3ccccc3oc2=O)cc1S(=O)(=O)N(C)C | 0.0757µM | . | / | . | / | .
Nc1nc2nn(-c3ccccc3)nc2c(=O)[nH]1 | 4.78µM | ? | / | 2.82µM | / | 2µM
O=C(COc1ccc(Br)cc1Br)NC(=S)N1CCCc2ccccc21 | 17µM | 23µM | . | . | . | .
Nc1ccc(N=Nc2ccc(N)cc2)cc1 | 7.6µM | ? | 14µM | ? | . | ?
CCC(C)[C@H](NC(=O)NCCC1=CCCCC1)C(=O)OC (stereo partly drawn) | . | . | / | . | / | .
CCC(=O)Nc1ccc(C2C(=O)c3ccccc3C2=O)cc1 | 1.3µM | ? | / | ? | / | 0.79µM
Cc1ccc(NC(=O)C2CCN(C(=O)c3cccs3)CC2)cc1 | . | . | / | . | / | .
Cc1c(C(=O)Nc2cc(F)cc(F)c2)cnn1-c1ccccc1 | 7.6µM | ? | / | 2.5µM | / | 1.3µM
SMILES | FLuc counter | ELG1 genotox | SMN2 splice up | Rab9 prom act | Luc counter | NPC1 promoter act
O=c1cc(-c2ccc(O)cc2)oc2cc(O)cc(O)c12 | / | / | 22.4µM | . | . | ?
COc1ccc(-c2nn(-c3ccccc3)cc2CO)cc1OC | ? | . | . | . | . | .
COc1ccc(NC(=O)CSCC(=O)N=c2sccn2C)cc1 | . | . | / | . | / | .
CCOc1ccc(/C=C2\SC(=O)N(CCNC(=O)CN3C(=O)NC4(CCCC4)C3=O)C2=O)cc1OC | . | . | / | . | / | .
CCOC(=O)Cn1cc(/C=N/NC(=O)c2cc3ccccc3o2)c2ccccc21 | 13µM | . | / | . | / | .
Cc1ccccc1/C=C\c1nc2ccccc2c(=O)[nH]1 | 1.9µM | 18.3µM | 10µM | 0.562µM | . | ?
Nc1c(-c2ccccc2)c(CN2CCOCC2)nn1-c1ccccc1 | . | . | . | . | . | .
